Reference: PubChem BioAssay AID623911 (Vanderbilt High Throughput Screening Facility, 2012)
Out of some 2,100 compounds screened, about 770 (37%) were called active.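 The calls were made as follows: active = by-eye trace score of 1 for enhancers or -1 for inhibitors, so actives lie on both sides (some results past the limit were not filed as active); inactive = score 0, or 3 fluorescent, or 4 baseline rise.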 This is one part of the list.

Molecular target: G protein-activated inward rectifier potassium channel 2 (Homo sapiens) + G protein-activated inward rectifier potassium channel 1 (Homo sapiens) (UniProt P48051+P48549)
Assay: GIRK1/2 thallium flux modulators, retest, confirmation, cell-based, HEK293 rmGlu8/hGIRK1/2, FluoZin-2 (AID 623911)
Details: HEK293 rmGlu8/hGIRK1/2, thallium flux FluoZin-2; actives lie on both sides; glutamate co-added at its EC20 level

G protein-activated inward rectifier potassium channel 2 (Homo sapiens) + G protein-activated inward rectifier potassium channel 1 (Homo sapiens), sequence (P48051 whole entry, looked up): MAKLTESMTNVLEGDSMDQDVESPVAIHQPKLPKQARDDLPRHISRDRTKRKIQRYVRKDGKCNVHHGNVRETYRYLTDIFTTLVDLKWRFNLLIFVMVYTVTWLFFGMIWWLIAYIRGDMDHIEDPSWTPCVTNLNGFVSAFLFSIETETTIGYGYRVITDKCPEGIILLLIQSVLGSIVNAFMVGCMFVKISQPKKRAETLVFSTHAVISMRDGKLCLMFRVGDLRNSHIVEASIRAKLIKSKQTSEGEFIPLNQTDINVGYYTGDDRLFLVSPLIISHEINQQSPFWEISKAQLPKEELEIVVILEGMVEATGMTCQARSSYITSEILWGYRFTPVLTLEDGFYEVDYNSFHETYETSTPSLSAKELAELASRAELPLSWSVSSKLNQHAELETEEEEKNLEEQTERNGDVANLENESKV
G protein-activated inward rectifier potassium channel 2 (Homo sapiens) + G protein-activated inward rectifier potassium channel 1 (Homo sapiens), sequence (P48549 whole entry, looked up): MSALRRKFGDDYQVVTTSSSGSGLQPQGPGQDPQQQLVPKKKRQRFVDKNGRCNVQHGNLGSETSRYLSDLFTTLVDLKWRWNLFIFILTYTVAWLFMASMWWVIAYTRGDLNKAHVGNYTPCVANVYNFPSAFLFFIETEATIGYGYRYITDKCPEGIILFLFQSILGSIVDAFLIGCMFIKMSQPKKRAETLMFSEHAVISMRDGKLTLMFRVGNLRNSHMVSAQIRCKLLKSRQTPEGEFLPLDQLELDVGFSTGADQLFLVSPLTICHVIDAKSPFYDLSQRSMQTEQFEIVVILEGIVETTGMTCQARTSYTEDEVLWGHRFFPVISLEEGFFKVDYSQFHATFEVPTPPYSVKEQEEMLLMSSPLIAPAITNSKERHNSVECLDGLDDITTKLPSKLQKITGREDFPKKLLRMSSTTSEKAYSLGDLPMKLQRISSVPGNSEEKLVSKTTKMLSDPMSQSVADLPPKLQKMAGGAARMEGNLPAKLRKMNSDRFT

Structure (SMILES)	manual score
O=S(=O)(Nc1ccc2nc(C(F)(F)F)[nH]c2c1)c1ccccc1	1 (active)
CN(C)c1nc(OCCNC(=O)COc2ccc(Cl)cc2Cl)nc(N2CCOCC2)n1	-1 (active)
CC(C)NC(=O)/C(=C/c1ccco1)c1ccccc1	0 (inactive)
O=C(NNS(=O)(=O)c1ccccc1F)c1cccc(S(=O)(=O)N2CCOCC2)c1	0 (inactive)
COCCCN1C(=O)C(=O)/C(=C(/O)c2ccc(C)cc2)C1c1ccccc1 (stereo unspecified)	0 (inactive)
Fc1cc(F)c2nc(Nc3nc4c(F)cccc4s3)sc2c1	0.5 (inactive)
CCN1CCN(CCCOc2ccc(-c3ccccc3)cc2)CC1	-1 (active)
O=C(Oc1ccccc1C(=S)N1CCCCC1)c1cc([N+](=O)[O-])cc([N+](=O)[O-])c1	-1 (active)
S=c1nn[nH]n1C12CC3CC(CC(C3)C1)C2	1 (active)
CCCCN(C)C1=CC2=CC(=C(C#N)C#N)CCC2CC1 (stereo unspecified)	3 (inactive)
Cc1cccc(NC(=S)NNC(=O)c2csc3c2CCCC3)c1	1 (active)
CCCN1CCC(NC(=O)Nc2ccc(F)cc2F)CC1	0 (inactive)
O=C(Nc1ccc2[nH]c(=S)sc2c1)c1ccccc1	1 (active)
COc1ccc(C2C(C(N)=O)=C(C)Nc3nc(-c4cccc(Cl)c4)nn32)cc1OC (stereo unspecified)	0 (inactive)
COc1cc(NC(=O)CSc2nccc(C)n2)c(C)cc1[N+](=O)[O-]	0 (inactive)
CCOC(=O)C1=C(NC(=S)NC(=O)c2ccccc2)c2ccccc2CC1C(C)C (stereo unspecified)	0 (inactive)

Structure (SMILES)	manual score
O=C(Nn1c(C2CCCCC2)nc2ccccc2c1=O)c1ccc([N+](=O)[O-])cc1Cl	0 (inactive)
COC(=O)c1ccc(CSc2ccc3nnc(-c4ccccc4)n3n2)o1	-1 (active)
CCOc1cc(N2CCOCC2)c(OCC)cc1NC(=O)COC(=O)CCc1c[nH]c2ccccc12	0 (inactive)
CNC(=S)N=Nc1c(O)[nH]c2ccc(C(C)C)cc12	0 (inactive)
COC(=O)c1ccc(NS(=O)(=O)c2ccc(SC)cc2)cc1	0 (inactive)
COC(=O)COn1c(SC(C)C)nc2ccccc2c1=O	0 (inactive)
CCCOc1ccc(C(=O)NNC(=S)NC(=O)CC)cc1	1 (active)
c1ccc(-c2nnc3n2NC(c2ccc4c(c2)OCO4)S3)cc1 (stereo unspecified)	1 (active)
COc1cc(/C=C(\C#N)C(=O)Nc2cccnc2)ccc1OC(C)C	0 (inactive)
CCN(CC)C(=O)CN(c1ccc2c(c1)OCO2)S(C)(=O)=O	0 (inactive)
O=c1c2c3c(sc2nc2n1CCCCC2)CCCCC3	0 (inactive)
CCOC(=O)C1=NN(C(=O)c2ccccc2)C(O)(c2ccc(C)cc2)C1 (stereo unspecified)	1 (active)
Oc1[nH]c2ccccc2c1N=NC(=S)NCCc1ccccc1	0 (inactive)
CSCSC1=C(C#N)C(c2ccc(Cl)cc2)C(C(C)=O)=C(C)N1 (stereo unspecified)	0 (inactive)
CC1=NN(c2ccccc2)C(=O)/C1=C\c1c(C)[nH]n(-c2ccccc2)c1=O	0 (inactive)
